Test results published in publication PMC4336329 (PLoS ONE, 2015).
Hit rate of the full screen: of about 310,000 compounds, about 14,000 (4.5%) showed an effect of 50% or more. Effects have a minus sign here. Shown is part of a subset that was picked to be rich in strong results.

Molecular target: human ether-à-go-go-related gene (hERG) potassium channel (human, UniProt Q12809)
Assay: primary screen, population patch clamp on CHO cells stably expressing hERG; higher = less effect of the substance
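Further: peak tail current of the secondary pulse compared with the same well before compound.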

Chain of human ether-à-go-go-related gene (hERG) potassium channel (Q12809 whole entry, looked up): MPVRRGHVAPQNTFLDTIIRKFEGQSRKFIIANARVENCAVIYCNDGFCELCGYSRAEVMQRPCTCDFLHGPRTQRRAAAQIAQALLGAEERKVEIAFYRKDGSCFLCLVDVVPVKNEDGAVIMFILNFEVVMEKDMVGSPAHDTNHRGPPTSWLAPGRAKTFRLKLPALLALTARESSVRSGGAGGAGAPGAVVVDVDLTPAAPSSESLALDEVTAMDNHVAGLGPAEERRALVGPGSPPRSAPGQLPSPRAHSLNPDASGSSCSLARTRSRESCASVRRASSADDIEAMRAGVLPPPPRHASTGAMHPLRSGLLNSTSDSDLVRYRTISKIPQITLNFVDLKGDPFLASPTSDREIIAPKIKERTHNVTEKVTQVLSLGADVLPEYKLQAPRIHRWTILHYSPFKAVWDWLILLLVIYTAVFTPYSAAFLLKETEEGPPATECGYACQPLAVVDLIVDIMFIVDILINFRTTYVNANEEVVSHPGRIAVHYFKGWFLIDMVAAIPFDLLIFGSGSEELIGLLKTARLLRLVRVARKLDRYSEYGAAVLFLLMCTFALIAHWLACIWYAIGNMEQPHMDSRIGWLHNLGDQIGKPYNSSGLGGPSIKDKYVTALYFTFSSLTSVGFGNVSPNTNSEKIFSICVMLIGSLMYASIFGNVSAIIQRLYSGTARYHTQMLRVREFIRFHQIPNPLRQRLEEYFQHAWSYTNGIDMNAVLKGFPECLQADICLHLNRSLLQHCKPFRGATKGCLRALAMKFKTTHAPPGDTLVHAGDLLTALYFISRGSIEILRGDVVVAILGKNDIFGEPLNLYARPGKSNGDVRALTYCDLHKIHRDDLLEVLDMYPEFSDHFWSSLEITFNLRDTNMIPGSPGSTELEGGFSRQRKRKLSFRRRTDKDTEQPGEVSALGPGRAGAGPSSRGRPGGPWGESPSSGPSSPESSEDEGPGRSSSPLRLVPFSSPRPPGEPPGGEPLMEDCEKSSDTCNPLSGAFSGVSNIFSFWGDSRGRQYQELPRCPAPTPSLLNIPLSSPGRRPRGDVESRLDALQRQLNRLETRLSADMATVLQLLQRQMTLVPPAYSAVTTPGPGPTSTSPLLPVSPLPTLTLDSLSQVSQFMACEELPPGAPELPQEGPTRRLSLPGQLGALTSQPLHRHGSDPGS

Going from CCOC(=O)C1=C(c2ccccc2)OC(N)=C(C#N)C1c1cccs1 (stereo not shown) to COc1cccc(C2C(C#N)=C(N)Oc3cc(C)n(Cc4ccccn4)c(=O)c32)c1OC (stereo not shown), the “hERG current change (%, negative = inhibition) at 10uM” value rises from 3.11% to 3.7%.

Going from O=C(c1ccc(=O)[nH]c1)N1CCN(S(=O)(=O)c2cc(C(F)(F)F)ccc2Cl)CC1 to Cc1cc(C)c(C)c(S(=O)(=O)N2CCN(c3ncnc4ccccc34)CC2)c1C, the “hERG current change (%, negative = inhibition) at 10uM” value rises from -13.4% to -4.67%.

First: Cc1ccc(NC(=O)CN(C)Cc2ccc(F)cc2)c([N+](=O)[O-])c1
Second: Cc1ccc2occ(/C=N/NC(=O)[C@@H](N)Cc3ccccc3)c(=O)c2c1.Cl
The “hERG current change (%, negative = inhibition) at 10uM” value of the first is higher: -17.8% for the first, -22.5% for the second.

Compared with CSc1nc2c(c(=O)[nH]1)C(c1ccncc1)C(C(=O)OC(C)C)=C(C)N2 (stereo not shown), COc1ccc([C@@H]2[C@@H]3C(=O)N(C(C)(C)C)C(=O)[C@@H]3[C@]3(Cc4ccccc4)C(=O)N(c4ccc(C)cc4)C(=O)N23)cc1 is higher in “hERG current change (%, negative = inhibition) at 10uM” value: -0.441% for the first, 2.04% for the second.

First: CCN(CC)c1ccc(NC(=O)COc2ccccc2C#N)cc1S(=O)(=O)Nc1ccc(OC)cc1
Second: Cc1ccccc1S(=O)(=O)Oc1ccccc1C(=O)Oc1ccccc1
The “hERG current change (%, negative = inhibition) at 10uM” value of the first is higher: 13% for the first, -1.26% for the second.

Compared with CN(Cc1ccccc1)C(=O)c1[nH]cnc1C(=O)NCC(=O)OC(C)(C)C, Cc1cc(C(=O)Nc2ccc(C(=O)O)cc2)c(C)o1 is higher in “hERG current change (%, negative = inhibition) at 10uM” value: 10.4% for the first, 23.9% for the second.

Compared with COc1ccc(/C=C2\SC(=O)N(CCNC(=O)Cc3coc4cc(C)ccc34)C2=O)cc1OC, Cc1ccc(-c2cc(C(=O)Nc3c(C)n(C)n(-c4ccccc4)c3=O)no2)cc1 is lower in “hERG current change (%, negative = inhibition) at 10uM” value: 4.76% for the first, -25.3% for the second.

First: CC(C)(C)[C@@H]1CCC(=O)N(CC[C@H](Sc2ccccc2)c2ccccc2)CC1
Second: Cc1cccc(N2CCN(C(=O)CC(NC(=O)c3ccccc3)c3ccccc3)CC2C)c1 (stereo not shown)
The “hERG current change (%, negative = inhibition) at 10uM” value of the first is higher: 17.1% for the first, -47.1% for the second.

Compared with Cc1cc(C)cc(NC(=O)COC(=O)CC2CCCC2)c1, COc1ccc(NC(=O)CSc2nnc3n2CCCCC3)cc1 is higher in “hERG current change (%, negative = inhibition) at 10uM” value: -0.633% for the first, 8.17% for the second.

Compared with Cc1cccc(C)c1NC(=O)CN(C)C(=O)CCc1nc2sc3c(c2c(=O)[nH]1)CCCC3, COc1ccc2c(c1)CCc1c(C(=O)Nc3c(C)n(C)n(-c4ccccc4)c3=O)noc1-2 is lower in “hERG current change (%, negative = inhibition) at 10uM” value: 5.53% for the first, 4.63% for the second.

Going from CCOc1ccc2nc(N3CCCC(C(=O)NCCCN4CCCCC4)C3)sc2c1 (stereo not shown) to CCOc1ccc2nc(N3CCCC(C(=O)NCCCN4CCOCC4)C3)sc2c1 (stereo not shown), the “hERG current change (%, negative = inhibition) at 10uM” value rises from -64.8% to -19.6%.

Compared with CCOc1ccc2nc(N3CCCC(C(=O)NCCCN4CC(C)CC(C)C4)C3)sc2c1 (stereo not shown), Br.CCOc1ccc(C2=CS/C(=C(\C#N)c3nnc4n3CCCCC4)N2CC)cc1 is higher in “hERG current change (%, negative = inhibition) at 10uM” value: -48.8% for the first, -47.3% for the second.

Compared with CC1(C)CC2CC(C)(CN2C(=O)C23CCC(C)(C(=O)C2)C3(C)C)C1 (stereo not shown), Cc1cccc(OC(C)C(=O)N2CCCN(C)CC2)c1C (stereo not shown) is higher in “hERG current change (%, negative = inhibition) at 10uM” value: -4.28% for the first, 1.75% for the second.

Going from COc1ccc(N2CCN(C(=O)CC(NC(N)=O)c3cccc(Oc4ccccc4)c3)CC2)cc1 (stereo not shown) to COc1cccc(N2CCN(C(=O)CC(NC(=O)c3ccccc3)c3ccccc3)CC2)c1 (stereo not shown), the “hERG current change (%, negative = inhibition) at 10uM” value falls from -7.97% to -65%.

First: CC(NC(=O)c1ccccc1)c1nc2ccccc2n1Cc1ccc(C#N)cc1 (stereo not shown)
Second: CC(NC(=O)c1ccccc1)c1nc2ccccc2n1Cc1ccccc1F (stereo not shown)
The “hERG current change (%, negative = inhibition) at 10uM” value of the first is lower: -68.6% for the first, 0.996% for the second.

Going from N#Cc1ccc(CN2CCN(C(=O)CC(NC(=O)c3ccccc3)c3ccccc3)CC2)cc1 (stereo not shown) to O=C(NC(=S)N1CCN(Cc2ccccc2)CC1)c1ccccc1, the “hERG current change (%, negative = inhibition) at 10uM” value rises from -81.2% to 6.47%.

Compared with CC(=O)NC(CC(=O)N1CCN(C(C)=O)CC1)c1ccccc1 (stereo not shown), CCC1(C)Cc2c(sc3c2c(=O)n(-c2ccccc2)c(=O)n3C)CO1 (stereo not shown) is lower in “hERG current change (%, negative = inhibition) at 10uM” value: 27% for the first, 5.26% for the second.

First: CCn1c(C(C)NC(=O)c2cccc(C)c2)nc2ccccc21 (stereo not shown)
Second: Cc1c(NC(=O)c2cc(-c3ccccc3)on2)c(=O)n(-c2ccccc2)n1C
The “hERG current change (%, negative = inhibition) at 10uM” value of the first is higher: -19.6% for the first, -27.7% for the second.

Compared with COc1cc2cnc(-c3ccccc3)c(-c3cc(OC)c(OC)c(OC)c3)c2cc1OC, Cc1ccc(-c2cc(C(F)(F)F)n3nc(C(=O)Nc4c(C)n(C)n(-c5ccccc5)c4=O)cc3n2)cc1 is lower in “hERG current change (%, negative = inhibition) at 10uM” value: -0.323% for the first, -14.3% for the second.

First: Cn1c2ccccc2c(=O)c2ccc(C#CC3(O)CCCCC3)cc21
Second: Cc1c(NC(=O)c2noc3c2CCc2ccccc2-3)c(=O)n(-c2ccccc2)n1C
The “hERG current change (%, negative = inhibition) at 10uM” value of the first is higher: 1.63% for the first, -52.9% for the second.

Going from COc1cccc(N(CC(=O)NCc2ccco2)C(=O)CCC(=O)Nc2nccs2)c1 to Cc1c(NC(=O)c2cc(-c3ccc(Cl)cc3)on2)c(=O)n(-c2ccccc2)n1C, the “hERG current change (%, negative = inhibition) at 10uM” value falls from 1.6% to -55.1%.

Compared with CSCCC(NS(=O)(=O)c1ccc(Cl)cc1)C(=O)OCc1c(Cl)cccc1Cl (stereo not shown), Cc1c(N/C(=N/S(=O)(=O)c2ccc(Cl)cc2)c2ccccc2)c(=O)n(-c2ccccc2)n1C is lower in “hERG current change (%, negative = inhibition) at 10uM” value: 6.45% for the first, -20.6% for the second.

Going from COc1ccc(OC)c(C(C)NC(=S)NC2CCCCC2)c1 (stereo not shown) to Br.C=CCN1C(c2ccc(OCC)cc2)=CS/C1=C(\C#N)c1nnc2n1CCCCC2, the “hERG current change (%, negative = inhibition) at 10uM” value falls from -6.58% to -37.9%.

First: C=CCn1c(=O)/c(=C/c2ccc(F)cc2)s/c1=C(\C#N)c1nnc2n1CCCCC2
Second: C=CCn1c(=O)/c(=C/c2ccc(Cl)cc2)s/c1=C(/C#N)c1nnc2n1CCCCC2
The “hERG current change (%, negative = inhibition) at 10uM” value of the first is lower: -59.9% for the first, -43% for the second.

Going from Br.C=CCN1C(c2ccccc2)=CS/C1=C(\C#N)c1nnc2n1CCCCC2 to C=CCn1c(=O)/c(=C/c2ccc(O)cc2)s/c1=C(/C#N)c1nnc2n1CCCCC2, the “hERG current change (%, negative = inhibition) at 10uM” value rises from -59.2% to -16.6%.

First: Cc1cc(NC(=O)c2noc3c2CCc2ccccc2-3)no1
Second: Cc1c(NC(=O)c2cc3nc(-c4ccc(Cl)cc4)cc(C(F)(F)F)n3n2)c(=O)n(-c2ccccc2)n1C
The “hERG current change (%, negative = inhibition) at 10uM” value of the first is higher: 11% for the first, -55.3% for the second.

Compared with Cc1ccc(S(=O)(=O)/N=C(/Nc2c(C)n(C)n(-c3ccccc3)c2=O)c2ccc(Cl)cc2)cc1, Cc1c(N/C(=N/S(=O)(=O)c2ccccc2)c2ccc(Cl)cc2)c(=O)n(-c2ccccc2)n1C is higher in “hERG current change (%, negative = inhibition) at 10uM” value: -57% for the first, -30.7% for the second.

With Cc1c(NC(=O)c2cc3nc(-c4ccc(Br)cc4)cc(C(F)(F)F)n3n2)c(=O)n(-c2ccccc2)n1C the “hERG current change (%, negative = inhibition) at 10uM” value was -33.9%.
